± gives the standard deviation.
Columns and labels:
Details in all cases: modulator concentration 10 µM
[1] = tested on: RAW-Dual (murine macrophage reporter line); assay: NF-kB reporter (SEAP) activity fold change vs agonist alone; higher = enhanced NF-kB activity
In short: (§1)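 Overnight stimulation with a PRR agonist followed pre-incubation for 1 hour at 37 °C with compound at 10 μM final. This was done in RAW-Dual murine macrophage reporter cells seeded at 50 000 per well in 384-well plates. NF-κB (SEAP, QUANTI-Blue absorbance at 620 nm) and IRF (Lucia luciferase, QUANTI-Luc luminescence) were read from the supernatant. Each reporter's fold change relative to the mean agonist-only control on the same plate was averaged over replicate plates.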

[2] = tested on: RAW-Dual (murine macrophage reporter line); assay: IRF reporter (Lucia luciferase) activity fold change vs agonist alone; higher = enhanced IRF activity
In short: as §1

[3] = tested on: RAW-Dual (murine macrophage reporter line); assay: viability score (confluency relative to resting cells, overnight) (fraction); higher = more viable, active = viable (0.7 or more)
In short: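 Confluency was the readout: RAW-Dual macrophages were imaged with IncuCyte after an overnight exposure to compound at 10 μM final. IncuCyte software produced two masks over all imaged wells. The viability score expresses confluency against resting cells, and both masks had to exceed 70% of resting cells for a compound to meet the cutoff.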

[4] = agonist: CpG ODN 1826 0.5 ug/mL

| Structure (SMILES) | NF-kB reporter [1, 4] | NF-kB reporter ([1]; agonist: LPS 0.1 ug/mL) | NF-kB reporter ([1]; agonist: MPLA […]) | IRF reporter ([2]; agonist: 3'3'-cGAMP 10 ug/mL) | IRF reporter ([2]; agonist: LPS 0.1 ug/mL) | IRF reporter ([2]; agonist: MPLA […]) | viability score [3] |
| --- | --- | --- | --- | --- | --- | --- | --- |
| N#Cc1c(-n2ncnc2-c2cccc([N+](=O)[O-])c2)sc2c1CCCC2 | 0.954 ± 0.063 | 1.05 ± 0.085 | 0.932 ± 0.073 | 0.932 ± 0.033 | 1.46 ± 0.12 | 1.2 ± 0.15 | 1 (active) |
| O=S(=O)(Cc1ccccc1)Nc1ccccn1 | 0.951 ± 0.054 | 1.03 ± 0.084 | 0.893 ± 0.067 | 0.961 ± 0.032 | 1.49 ± 0.13 | 1.27 ± 0.15 | 1 (active) |
| COc1cc(C)ccc1NC(=O)Cc1csc(NC(=O)Nc2ccccc2OC)n1 | 1.32 ± 0.14 | 1.02 ± 0.074 | 0.887 ± 0.1 | 0.978 ± 0.063 | 0.793 ± 0.059 | 0.818 ± 0.26 | 1 (active) |
| Brc1ccc2ncnc(N3CCOCC3)c2c1 | 1.17 ± 0.097 | 1.39 ± 0.098 | 1.13 ± 0.05 | 0.357 ± 0.087 | 0.515 ± 0.039 | 0.592 ± 0.084 | 1 (active) |
| Cn1c(=O)cc(N2CCC[C@@H](N)C2)n(Cc2cc(F)ccc2C#N)c1=O.O=C(O)CCC(=O)O | 0.0816 ± 0.0048 | 0.119 ± 0.014 | 0.376 ± 0.039 | 0.0243 ± 0.0016 | 0.262 ± 0.076 | 0.205 ± 0.069 | 0.128 (inactive) |
| O=C(Nc1ccc(S(=O)(=O)N2CCOCC2)cc1)c1ccc(Br)s1 | 1.14 ± 0.13 | 1.02 ± 0.092 | 1.01 ± 0.029 | 0.521 ± 0.021 | 1.05 ± 0.065 | 1.12 ± 0.12 | 0.995 (active) |
| CCOC(=O)N1CCN(C(=O)CSc2nnc(-c3cccc(Cl)c3)o2)CC1 | 0.846 ± 0.18 | 0.96 ± 0.065 | 0.974 ± 0.057 | 0.769 ± 0.03 | 1.29 ± 0.1 | 1.04 ± 0.11 | 0.95 (active) |
| COCCN1CCC(NC(=O)c2cnc3ccccc3n2)CC1 | 0.441 ± 0.024 | 1.02 ± 0.085 | 1.35 ± 0.072 | 0.951 ± 0.05 | 1.14 ± 0.25 | 1.2 ± 0.48 | 0.935 (active) |
| CN(C)c1nc(CNC(=O)CSc2nc3ccccc3o2)nc(N(C)C)n1 | 1.01 ± 0.07 | 1.13 ± 0.12 | 1.01 ± 0.067 | 0.959 ± 0.048 | 1.05 ± 0.063 | 1 ± 0.078 | 0.979 (active) |
| Oc1ccc(Cl)cc1-c1nc2ccccc2s1 | 1.01 ± 0.084 | 0.944 ± 0.087 | 0.967 ± 0.091 | 1.09 ± 0.035 | 1.29 ± 0.16 | 1.58 ± 0.23 | 1.02 (active) |
| COc1ccc(C2NC(=O)C(O)=C2C(C)=O)cc1 (centres undefined) | 0.734 ± 0.057 | 0.884 ± 0.11 | 1.09 ± 0.095 | 0.914 ± 0.047 | 1.29 ± 0.085 | 1.41 ± 0.12 | 1.01 (active) |
| Cc1nn2c(=O)c(Cc3ccccc3)c(C)[nH]c2c1-c1ccccc1 | 0.777 ± 0.068 | 0.878 ± 0.082 | 1.06 ± 0.11 | 1.09 ± 0.057 | 1.26 ± 0.074 | 1.36 ± 0.11 | 1 (active) |
| CN1CC(=O)N2[C@H](c3ccc4c(c3)OCO4)c3[nH]c4ccccc4c3C[C@@H]2C1=O | 0.821 ± 0.2 | 1.05 ± 0.23 | 0.976 ± 0.056 | 0.869 ± 0.026 | 1.01 ± 0.24 | 0.922 ± 0.08 | 0.981 (active) |
| O=C(O)c1ccc2c(c1)nc(Nc1cccc(Cl)c1)c1ccncc12 | 1.24 ± 0.19 | 1.35 ± 0.35 | 1.4 ± 0.34 | 0.993 ± 0.033 | 1.39 ± 0.32 | 0.832 ± 0.083 | 0.986 (active) |
| Cl.Cl.Clc1ccc(Nc2nnc(Cc3ccncc3)c3ccccc23)cc1 | 1.04 ± 0.15 | 1 ± 0.24 | 1.14 ± 0.31 | 0.628 ± 0.021 | 1.12 ± 0.2 | 0.926 ± 0.14 | 0.979 (active) |
| COc1ccc(S(=O)(=O)Nc2ccc(Oc3ccccc3)cc2)cc1 | 1.04 ± 0.18 | 1.02 ± 0.11 | 2.55 ± 1.5 | 0.972 ± 0.033 | 1.17 ± 0.13 | 1.21 ± 0.2 | 1.01 (active) |
| C[C@H](Nc1ncnc2[nH]cnc12)c1cc2cccc(Cl)c2c(=O)n1-c1ccccc1 | 0.557 ± 0.042 | 0.808 ± 0.054 | 0.859 ± 0.024 | 0.728 ± 0.041 | 0.991 ± 0.095 | 1.1 ± 0.093 | 0.906 (active) |
| NC[C@@H]1O[C@H](O[C@@H]2[C@@H](CO)OC(O[C@@H]3[C@@H](O)[C@H](N)C[C@H](N)[C@H]3O[C@H]3O[C@H](CN)[C@@H](O)[C@H](O)[C@H]3N)[C@@H]2O)[C@H](N)[C@@H](O)[C@@H]1O.O=S(=O)(O)O (some centres undefined) | 0.993 ± 0.074 | 1.01 ± 0.091 | 0.983 ± 0.025 | 0.908 ± 0.09 | 1.02 ± 0.081 | 1.11 ± 0.12 | 1 (active) |
| C[C@@H]1COC(Nc2ccc3ncnc(Nc4ccc(OCc5nccs5)c(Cl)c4)c3c2)=N1 | 0.381 ± 0.07 | 0.881 ± 0.17 | 0.84 ± 0.065 | 0.186 ± 0.023 | 0.833 ± 0.2 | 1.27 ± 0.23 | 0.595 (inactive) |
| Cc1ccc(C(C)C)c(Oc2ccccc2NC(=O)c2cc(I)cc(I)c2O)c1 | 0.995 ± 0.066 | 0.985 ± 0.082 | 0.924 ± 0.071 | 0.915 ± 0.035 | 1.44 ± 0.092 | 1.27 ± 0.25 | 1 (active) |
| Cc1cc(OCC(=O)NCCn2nc(C3CC3)ccc2=O)cc(C)c1Cl | 0.861 ± 0.2 | 1 ± 0.055 | 1.01 ± 0.064 | 0.956 ± 0.039 | 0.823 ± 0.14 | 1.01 ± 0.26 | 0.778 (active) |
| Cl.N=C1CCCN1Cc1[nH]c(=O)[nH]c(=O)c1Cl | 1.46 ± 0.062 | 0.379 ± 0.037 | 0.688 ± 0.06 | 0.423 ± 0.028 | 0.796 ± 0.23 | 0.995 ± 0.31 | 0.961 (active) |
| O=C(O)CCCN1CCC(O[C@@H](c2ccc(Cl)cc2)c2ccccn2)CC1.O=S(=O)(O)c1ccccc1 | 1.37 ± 0.19 | 1.24 ± 0.3 | 0.988 ± 0.059 | 0.995 ± 0.046 | 1.18 ± 0.26 | 1.09 ± 0.1 | 0.985 (active) |
| COc1c(C)c2c(c(O)c1CC=C(C)CCC(=O)O)C(=O)OC2 | 0.695 ± 0.23 | 0.118 ± 0.008 | 0.367 ± 0.023 | 0.287 ± 0.0097 | 1.16 ± 0.15 | 1.55 ± 0.16 | 0.547 (inactive) |
| COc1ccc(C=NNC(=O)c2ccc(CN3CCOCC3)cc2)cc1[N+](=O)[O-] | 1.01 ± 0.085 | 1.06 ± 0.089 | 0.961 ± 0.067 | 1.04 ± 0.039 | 1.47 ± 0.14 | 1.28 ± 0.11 | 0.988 (active) |
| O=C(c1ccc(F)cc1)C1CCN(CCn2c(=O)[nH]c3ccccc3c2=O)CC1 | 0.477 ± 0.028 | 0.956 ± 0.1 | 1.34 ± 0.072 | 1.47 ± 0.068 | 1.21 ± 0.19 | 1.45 ± 0.34 | 0.314 (inactive) |
| Cc1cccc(Sc2nccn3c(=O)n(CC(=O)N4CCN(c5ccccc5)CC4)nc23)c1 | 0.924 ± 0.081 | 0.589 ± 0.067 | 0.664 ± 0.043 | 0.28 ± 0.024 | 0.6 ± 0.041 | 0.733 ± 0.12 | 0.983 (active) |

— the supplement of paper PMC10646978
